The structures appear in SMILES notation. Among all 69,000 compounds or so, about 8,600 (12%) showed an effect of 50% or more. What follows is part of a selection rich in strong results, with near analogues and random picks from the rest.

This passage reports INHIBITION results from ChEMBL document CHEMBL4513216, “Probing the Open Global Health Chemical Diversity Library for Multistage-Active Starting Points for Next-Generation Antimalarials” (ACS Infect Dis, 2020).

This experiment deals with Plasmodium berghei. The experiment is described as follows: Screen against P. berghei liver stage (PbLuc), transformed with Luciferase, at 10uM. The note with it: tested at 10 uM. Type of experiment: functional, HepG2.
For the molecule `COC(=O)c1cccc(C(=O)N2CCN(C(=O)N(C)C)CC2(C)C)c1`, the INHIBITION came to 68.6%.

Turning to `CCSc1ncc(-c2cc(C3CCC3)nc(N)c2C#N)cn1`, the INHIBITION is 48.5%. In the case of `CC(Nc1c(F)cc(C#N)cc1F)c1cccc(S(N)(=O)=O)c1` (stereo not given), the INHIBITION worked out at -68.1%. As to `CC(=O)N1CCCC1c1cccc(NCc2ccccc2F)n1` (stereo not given), the INHIBITION was 64.1%.

As to `Cc1nc(C)c(CNCC2(COc3cccnc3)C[C@@H](O)[C@@H](O)C2)s1` (stereo not given in full), the INHIBITION turned out to be 33.6%.

On to `O=C(C1CCOCC1)N1CCO[C@@H]2[C@@H](OCc3ccncc3)CC[C@@H]21`, for which the INHIBITION amounted to 23.6%.

In the case of `Cc1nn(C)c(Cl)c1C1CCCN1Cc1cn2ccsc2n1` (stereo not given), the INHIBITION was found to be 24.8%.

`CC(C)CNC(=O)c1cn(-c2ccccn2)c(=O)c2ccccc12`: the INHIBITION was 13.9%. Then `Cn1nnnc1SC1CCc2ccccc2NC1=O` (stereo not given), with 56.3%; and `Cc1ccc(NC2CCCN(Cc3ccc(Cl)cc3)C2)nn1` (stereo not given), with -20%; and `Cc1ccc(C(=O)N2CCCC(c3nncn3C)C2)c(C)c1` (stereo not given), with 45.1%. Then `Cc1cc(Br)cnc1N(C)CC1CCOC1` (stereo not given), with 23.6%; and `O=C(CCC1CCN(C2CCSCC2)CC1)NCC1CCCO1` (stereo not given), with 42.1%; and `O=C1NCCCCC1SCc1coc(-c2cccc(F)c2)n1` (stereo not given), with -16.1%. As for `CCN(CCS(=O)(=O)c1ccc(Cl)cc1)Cc1ccc(OC)c(OC)c1`, the INHIBITION is on record as 70.5%. Take `CC(C)CCN1CCc2cc(C(=O)N(C)C)c(NCC3CC3)nc2CC1`: the INHIBITION worked out at -35%.

`Cc1ccc2snc(C(=O)N3CCN(C(=O)NCCC(C)C)CC3)c2c1`: the INHIBITION came out at 28.4%. As to `NCC1CCCCN1C(=O)Cc1cccc(Br)c1` (stereo not given), the INHIBITION is -0.159%. Next, `O=C([C@H]1C[C@H]2OCC[C@H]2N(C(=O)C2CCOCC2)C1)N1CCCCO1`: 28.3%.

As for `CCc1ncc2c(n1)CN(C(=O)COC)C2`, the INHIBITION worked out at -7.35%. In the case of `Cc1nc2c(c(NCCCN3CCOCC3)n1)CCN(C)C2`, the INHIBITION is 59.7%. For the molecule `c1csc(CN2C[C@@H](n3cccn3)[C@H]3OCCC[C@H]32)c1`, the INHIBITION is recorded as -2.41%. As for `COc1cccc(Cn2ncnc2CCSC)c1`, the INHIBITION is -32.9%.

As to `NC(=O)C1CCCN1Cc1cccc(NC(=O)c2ccc(Cl)cc2F)c1` (stereo not given), the INHIBITION is reported as 44%. In the case of `CC(=O)c1ccc(S(=O)(=O)NCc2cccnc2N(C)C)cc1`, the INHIBITION came to 66.7%. Then `O[C@H]1CN(CCCOc2ccccc2F)CC[C@@]12CCCO2`, with 6.485%; and `Cc1noc([C@H]2COC[C@H]3CN(C(=O)Cc4ccsc4)C[C@H]32)n1`, with -32%; and `Cc1n[nH]c(SCC(=O)N[C@@H](C)C(N)=O)n1`, with 4.41%. In the case of `CCc1nn(C)c2[nH]nc(NC(=O)c3cccnc3OC)c12`, the INHIBITION was 43.1%. Next, `CCN1CC(CN(C)Cc2nc(-c3ccoc3)oc2C)CC1=O` (stereo not given): 39.6%.
